Source: PubChem
HSF1 inh = HSF1 inhibition; 0.77% of 300,000 active; NIH3T3-HGL HSE-luciferase, MG132-induced, luminescence 8 h; hits give low values; activity change, negative = inhibition, % at 7.5 µM (by protocol);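 active means more than half of replicate wells show activity change below -50%, luminescence cut by over half; inconclusive means some wells, but at most half, below -50%; inactive means no replicate well below -50%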;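 further: luciferase reports HSF-1 transcriptional activity via heat shock element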
AI-2 QS modul = modulates the Vibrio harveyi AI-2 quorum sensing system. activity change, % at 7.5 µM. AID 2094. Vibrio harveyi JMH597 AI-2 luminescence/OD600 ratio, 9 h; hits give low values; strain lacks LuxN and CqsS sensors; 0 = neutral-control median. 0.4% of 300,000 active; in the data active means activity change below about -75%, passing the limit was not always enough; inconclusive means no clear call, values can overlap the other calls;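 further: luminescence divided by OD600 gain over 9 h not by final OD600 alone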
GAA850 FXN act = activators of GAA850 frataxin (FXN) promoter | activation, % at 6 µM | 0.56% of 360,000 active | HEK293 lucGAA850 FXN promoter luciferase reporter, 24 h; percent of 10 µM SAHA response;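 active means activation above the average of all compounds screened plus 3 SD, cutoff fixed separately per campaign, cut at about 7.5% in these data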
SMARCA2 activ = activators of SMARCA2 function; MG213 cells, MMTV-luciferase reporter, dexamethasone, overnight; activation, % at 9.1 µM; 1% of 370,000 active; in the data active means activation above about 7.8%
PG9 binder = PG9 antibody binding by small molecule; AID 624416; 0.43% of 360,000 active; TR-FRET gp120-PG9 antibody binding; inhibition, % at 6.7 µM; in the data active means inhibition above about 8.5%
HSP90 refold inh = blocks HSP90-mediated luciferase refolding in reticulocyte lysate; Rabbit reticulocyte lysate, luciferase refolding luminescence, 3 h; inhibition, % at 5.6 µM; 0.91% of 290,000 active; AID 1789;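 active means inhibition above the screen-wide mean plus 3 SD, computed separately per campaign, cut at about 16% in these data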;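 further: inhibitors lower the luminescence because luciferase stays unfolded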
SMARCA2 act conf = confirmation of SMARCA2 (BRM) function activators; shares compounds with SMARCA2 activ; MG213 cells, MMTV-luciferase with dexamethasone, luminescence, overnight; MG213 cells expressing E1A, Rb sequestered; DMSO wells 0%, reference activator 100%; activation, % at 9.1 µM; 30% of 3,500 active;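 active means activation above its plate's cutoff, the mean activation of tested wells plus 3 SD, cut at about 7.9% in these data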
VP16 Luc act = counter-screen for SMARCA2 activators: GAL4-VP16 luciferase reporter activation; HEK293 GAL4-VP16 pG5luc reporter, luciferase luminescence; scaled: DMSO wells 0%, SAHA wells 100%; 41% of 3,500 active; shares compounds with SMARCA2 activ; activation, % at 9.1 µM;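 active means activation above the solvent-only control well mean plus 3 SD, averaged across control plates, cut at about 5.2% in these data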
A number is an active result; - = inactive; ? = inconclusive; . = no result shown. Compounds with a hit are over-represented: about 3.4% of the library has one in this group of screens.

SMILES | HSF1 inh | AI-2 QS modul | GAA850 FXN act | SMARCA2 activ | PG9 binder | HSP90 refold inh | SMARCA2 act conf | VP16 Luc act
C=CCN1[C@H](CC(C)C)COc2cc(F)ccc2S1(=O)=O | . | . | . | - | . | . | . | .
CCOC(=O)[C@]12CCC=C1N(Cc1ccc3c(c1)OCO3)C(=O)[C@H](CC(=O)N1CCN(C(=O)c3ccco3)CC1)C2 | . | . | . | - | - | . | . | .
COC(=O)[C@]12C[C@H](CC(=O)N3CCCC3)C(=O)N(Cc3ccccc3)C1=C[C@H](C(C)C)O[C@@H]2C1CC1 | . | . | . | - | - | . | . | .
C=CCN1[C@@H](C)[C@H](c2ccccc2)Oc2cccc(N3CCCC3)c2S1(=O)=O | . | . | . | - | - | . | . | .
O=C(COc1ccccc1Br)NCc1ccco1 | - | - | - | 13 | - | - | - | -
CC(C)(C)OC(=O)NCCc1nnc(SCc2ccccc2Cl)o1 | - | - | - | - | - | - | . | .
CC(=O)Nc1ccc(S(=O)(=O)Nc2ccccc2C(=O)NCc2cccnc2)cc1 | - | - | - | - | - | - | . | .
O=C(Nc1ccc2c(c1)OCO2)c1cc2nc(C3CC3)cc(C(F)(F)F)n2n1 | - | - | - | . | . | - | . | .
Cn1c(CNC(=O)C2CCCCC2)cc2ccccc21 | - | - | - | 8.2 | - | - | - | -
CCOC(=O)N1CCN(S(=O)(=O)c2ccc(C(=O)Nc3sc4c(c3C#N)CCC4)cc2)CC1 | - | - | - | 11 | - | - | - | -
O=C(CCn1c(=O)c2sccc2n(Cc2cc(=O)n3ccccc3n2)c1=O)NCc1ccco1 | - | - | - | - | - | - | . | .
Cc1cccc(-n2c(-c3csc(C)c3)n[nH]c2=S)c1 | - | - | - | - | - | - | . | .
COc1ccccc1C(=O)NCCC(=O)NC1CCC(C)CC1 (configuration not stated) | . | . | - | 10.2 | - | . | - | -
CC(C)NS(=O)(=O)c1ccc(NC(=O)Cc2ccsc2)cc1 | - | - | - | - | - | - | . | .
O=C(CCn1c(=O)oc2ccccc21)Nc1ccccc1 | - | - | - | 9.0 | - | - | - | -
Cn1c(C(=O)NC2CCCCC2)cc2sccc21 | - | - | - | - | - | - | . | .
C=C1C(=O)[C@]23C[C@H]1CC[C@H]2[C@]1(C)[C@@H](OC(C)=O)CC[C@@](C)(C(=O)O)[C@H]1C[C@@H]3O | . | . | . | 34 | - | . | 9.1 | -
O=C(NNc1ccccc1)OCc1ccccc1 | . | . | - | - | - | . | . | .
CCOC(=O)c1cnc(-c2ccccc2O)nc1Cl | - | - | - | 8.1 | - | - | - | -
CC(C)CN(CC(C)C)C(=O)c1ccc2c(c1)NC(=O)C(C)(C)O2 | . | . | . | - | . | . | . | .
COc1ccc(N=Nc2ccc(N)nc2N)cc1 | - | - | - | 12 | - | - | 11 | 20
COc1cccc(CNC(=O)COC(=O)c2nc(Cl)c(Cl)c(Cl)c2Cl)c1 | . | . | - | 17 | - | . | 26 | -
O=C(COc1ccc(Cl)cc1)NCC(=O)N1CCC2(CC1)NCCc1[nH]cnc12 | - | - | - | 9.7 | - | - | - | -
Cc1cc(O)c(NC(=O)c2ccco2)cc1C | - | - | - | 8.9 | - | - | - | -
COc1ccc(C=NNc2nc3ccccc3s2)cc1 | . | . | - | - | - | . | . | .
SMILES | HSF1 inh | AI-2 QS modul | GAA850 FXN act | SMARCA2 activ | PG9 binder | HSP90 refold inh | SMARCA2 act conf | VP16 Luc act
CC(C)C(=O)Nc1ccc2nn(-c3ccccc3)nc2c1 | - | - | - | 9.4 | - | - | - | 20
CCOC(=O)c1csc(-c2ccc3c(c2)CCO3)n1 | - | - | - | 16 | - | - | - | 6.7
CCN(C[C@H]1N[C@@](Cc2ccccc2)(C(=O)OC)[C@H]2C(=O)N(Cc3ccccc3)C(=O)[C@@H]12)C(=O)Nc1ccc(C)cc1 | . | . | - | - | - | . | . | .
COc1cc2[nH]c(=O)n3nc(-c4ccccc4)nc3c2cc1OC | - | - | - | . | . | - | . | .
CCCn1nc(C(=O)N2CCN(c3ccccn3)CC2)c2ccccc2c1=O | . | . | - | 8.1 | - | . | - | -
Cn1c(C2=C(O)CN(Cc3ccccc3)C2=N)nc2ccccc21 | - | - | - | 8.6 | - | - | - | -
c1ccc(CSc2ccc(-c3ccco3)nn2)cc1 | - | -77 | - | 10 | - | - | 8.3 | 8.5
C/C(=N/NC(=O)c1ccc(O)cc1)c1cccc([N+](=O)[O-])c1 | - | - | - | - | - | - | . | .
NC(=O)[C@@H]1CCCN1C(=O)[C@@H](Cc1ccccc1)NC(=O)[C@H]1O[C@@H](n2ccc(=O)[nH]c2=O)[C@H](O)[C@@H]1O | . | . | . | - | - | . | . | .
O=C(CS(=O)c1ccc(C(F)(F)F)cc1[N+](=O)[O-])Oc1ccc(Cl)cc1 (configuration not stated) | - | - | - | 11 | - | - | 14 | -
Cc1cccc2nc(Cn3c(=O)n(CCC(=O)NCc4ccco4)c(=O)c4sccc43)cc(=O)n12 | - | - | - | - | - | - | . | .
Nn1c(SCC(=O)Nc2nccs2)nnc1-c1cc(-c2ccc(F)cc2)n[nH]1 | . | . | . | - | . | . | . | .
CCCCOc1ccc(C(=O)NC2CCCCN(C(C)C)C2=O)cc1 (configuration not stated) | . | . | . | - | . | . | . | .
CCCOc1ccc(C2C(C(=O)c3ccc(C)o3)=C(O)C(=O)N2Cc2cccnc2)cc1 (configuration not stated) | - | - | . | . | . | - | . | .
CCOC(=O)N(C)[C@H]1C[C@H]2c3cc(-c4ccccc4C)ccc3CCN2C[C@H]1[C@H](C)O | . | . | . | - | - | . | . | .
CCCC(=O)OC[C@H]1CN(C2CCCC2)S(=O)(=O)c2c(Oc3ccc(F)cc3)cccc2O1 | . | . | . | - | - | . | . | .
Cc1ccc(NC(=O)/C=C/c2ccc3c(c2)OCO3)nc1 | - | - | - | 9.3 | - | - | 12 | 6.6
CCOC(=O)C1=C(C)NC(=O)NC1c1ccsc1 (configuration not stated) | - | - | - | - | - | - | . | .
CCCCOP(=O)(c1ccc(N(C)C)cc1)C(O)c1ccc(N(C)C)cc1 (configuration not stated) | - | - | - | - | - | - | . | .
CN(C)c1ccc(NC(=O)Nc2nc(C(N)C3CCCCC3)cs2)cc1 (configuration not stated) | . | . | - | - | - | . | . | .
CCn1c([N+](=O)[O-])nc2c1c(=O)[nH]c(=O)n2C | - | - | - | 19.4 | - | - | 55.8 | -
CC(=O)c1c(C)[nH]c(-c2ccccc2)nc1=S | - | - | - | 10.6 | - | - | - | -
COc1ccc2nc3cc(Cl)ccc3c(Nc3cc(CN4CCCC4)c(O)c(CN4CCCC4)c3)c2n1 | - | - | - | 68 | - | - | 256 | -
